Assay in all cases: qHTS profiling for inhibitors of Plasmodium falciparum proliferation (AID 504749); also: nearly all actives have a fitted effect of over 60% in size
Common to all, as to details: P. falciparum in erythrocytes, SYBR Green DNA, 72 h; series mostly up to 28.7 µM
A general note: In qHTS, concentration-response curves come from the screen itself.

The subject of one test is CP335. The method in brief:
(§1)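 Readout was DNA-dye fluorescence from lysed cultures, ex 485/em 535 nm. Parasitized red cells had grown 72 h with compound; data scaled between 0.29 uM artemisinin and DMSO wells and corrected using vehicle-only plates.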

In another test the test system is DFO2036. The method in brief:
as §1

In a further test the test system is DIV14. An outline of the steps: as §1
Another test concerns DIV17. The method in brief:
as §1

The next test has as its system DIV30. The method in brief:
as §1

The test system of another test is Dd2. An outline of the steps:
as §1

The next test has as its system ECU. The method in brief:
as §1

A further test has as its system FAB9. The method in brief:
as §1

In the next test the test system is GB4. The method in brief: as §1
Another test has as its system HB3. An outline of the steps:
as §1

Inconclusive results are not listed. Activity calls are given as the source filed them. Calls follow the shape of the dose curve; as a rule, active = well fitted inhibition curve with a large enough effect; inconclusive = small, poorly fitted or top-dose-only effect; inactive = flat fitted curve, though single readings scatter.
Potency is read from the fitted curve at half-maximal effect.

For `CC(C)NC[C@H](O)COc1ccc(CC(N)=O)cc1`, the Potency entry with CP335, in the test with DFO2036, with DIV14, in the test on DIV17, with Dd2 and in the test on ECU was “inactive” throughout. For the same compound, the Potency result with GB4 and in the test on HB3 was “inactive” throughout. Also, the compound was classed as inactive in the test on DIV30 and in the test with FAB9.
For the compound `CC(O)C(O)[C@H]1CNc2nc(N)[nH]c(=O)c2N1` (stereo partly specified), the Potency entry in the test on CP335, with DFO2036, in the test with DIV14, in the test with DIV17, in the test with Dd2 and in the test on ECU was “inactive” in each case. The Potency result with GB4 and in the test with HB3 was “inactive” throughout. In addition, the compound was called inactive with DIV30 and with FAB9.
Take `CCCCCCCCCCCCCCCCCCOC[C@H](COP(=O)([O-])OCC[N+](C)(C)C)OC`: the Potency result with CP335, with DFO2036, with DIV14, in the test with DIV17, in the test on Dd2 and with ECU was “inactive” each time. In addition, the Potency result in the test on GB4 and in the test with HB3 was “inactive” in each case. Further, the result in the test with DIV30 and in the test with FAB9 was inactive.
`CN1C2CCC1CC(OC(c1ccccc1)c1ccccc1)C2` (stereo unspecified): the Potency with DIV14 is 4.78 µM (active); in the test with DIV17, 3.01 µM (active). Besides, in the test with FAB9, the compound was called inactive. The Potency entry in the test on HB3 was “inactive”.
Regarding `CCCCCCCCCCCCCCC[C@H](O)[C@H](N)CO`, the Potency entry with CP335, in the test with DFO2036, in the test on DIV14, in the test with DIV17, with ECU and in the test on GB4 was “inactive” throughout. Moreover, in the test on HB3, the Potency result is “inactive”. The call in the test on DIV30 and in the test on FAB9 was inactive.
On to `c1ccc(C2CN3CCSC3=N2)cc1` (stereo unspecified), for which the Potency with CP335 is 5.36 µM (active); in the test on DFO2036 it was 6.31 µM (active); with DIV14 it was 2.69 µM (active); with DIV17 it was 3.01 µM (active); in the test on Dd2, 3.98 µM (active); with ECU, 8.91 µM (active). Also, the Potency with GB4 was 8.49 µM (active); in the test with HB3, 3.16 µM (active).

For the origin of these results see PubChem BioAssay (NCATS).
